High-throughput results from PubChem BioAssay.
Rows were chosen to be rich in hits. Some 3.8% of all compounds tested hit in one or more screens of this group.
SUMO Mot1 rescue: inhibitors of SUMOylation pathway: yeast Mot1-301 growth rescue | 320,000 compounds, 1% hits | growth rescue, % at 18.8 µM | AID 2716 | S. cerevisiae Mot1-301 growth rescue, ATP luminescence, 38.5C; percent above DMSO median, 100 means doubled;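 active = every valid replicate shows activation above 250% relative to neutral control wells; inactive = the rest, any valid replicate at or below 250%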
Cardio protect: protects H9c2 cardiomyocytes from peroxide injury; H2O2 injury protection, ATPLite, 2 h; protection from H2O2 cell death, % at 20 µM; 360,000 compounds, 0.63% hits; AID 588492;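 active = compounds giving at least 50% protection of heart cells from peroxide-induced death in the single-dose screen, raw or plate-pattern-corrected value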
aDG glyco up: alpha-DG glycosylation activation; 360,000 compounds, 0.22% hits; activation, % at 10 µM; Pro5-aDG cells, alpha-DG glycosylation AlphaScreen (IIH6); 0% Pro5, 100% B10-LARGE cell signal;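 active = activation of at least 8% versus controls, or a plate z-score of at least 8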;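 also: Pro5 are CHO cells carrying HIG-tagged alpha-DG that lacks glycosylation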
FAS-TE inh: blocks the thioesterase domain of human fatty acid synthase; recombinant FAS-TE, OMFH fluorogenic substrate, fluorescence endpoint; AID 602261; 360,000 compounds, 0.67% hits; P49327; inhibition, % at 15 µM;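 active = compounds whose normalised, plate-corrected inhibition of enzyme fluorescence in the single-dose primary screen is 50% or more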
MPTP block: blocks calcium-induced mitochondrial swelling; inhibition, % at 10 µM; isolated mouse mitochondria, Ca2+ swelling absorbance, 30 min; AID 602449; 360,000 compounds, 1.4% hits;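 active = inhibition of 50% or more, scaled per plate between neutral and stimulator controls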
Yeast superoxide: caloric restriction mimetics inhibiting age-related superoxide in yeast; S. cerevisiae aged cells, superoxide DHE fluorescence; hits give low values; superoxide response (% of plate mean), % at 10 µM; 330,000 compounds, 0.18% hits; AID 2690;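 active = superoxide response under a set limit, about three screen SD below normal, cut at about 65% in these data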;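 also: yeast aged for seven days with compound at 30 °C before DHE staining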
MPTP counter: membrane potential counter-screen of mitochondrial pore inhibitors; shares compounds with MPTP block; isolated mitochondria, Rhodamine 123 fluorescence; inhibition, % at 10 µM; 5,000 compounds, 78% hits; in the data active = inhibition above about 22%
MPTP abs DR: MPTP inhibition, dose response swelling confirmation. shares compounds with MPTP block. isolated mitochondria swelling, absorbance. IC50, µM. 780 compounds, 58% hits. AID 651561; in the data active = IC50 below about 20 µM
MPTP counter DR: counter-screen for mitochondrial permeability transition pore inhibitors, dose response; shares compounds with MPTP block; isolated mitochondria counterscreen, fluorescence read-out; IC50, µM; 780 compounds, 49% hits; in the data active = IC50 below about 80 µM
A number is an active result; n = inactive; x = no result shown.

SMILES	SUMO Mot1 rescue	Cardio protect	aDG glyco up	FAS-TE inh	MPTP block	Yeast superoxide	MPTP counter	others
CC(C)c1ccc(OCC(=O)Nc2ccncc2)cc1	n	n	n	n	74.4	n	70.7
CC(C)(C)c1ccc(OCC(=O)Nc2ccncc2)cc1	n	n	n	n	104.9	n	73.9
Cc1cc(OCC(=O)NC2CC(C)(C)NC(C)(C)C2)c2c(C)c(C)c(=O)oc2c1	n	n	n	n	n	n	x
Cc1nc2ccc([N+](=O)[O-])cc2s1	n	n	n	n	n	n	x
Cn1c(NCc2c(O)ccc3ccccc23)nc2ccccc21	n	n	n	n	51	n	45
COCCn1c(SCC(=O)N2CCCCCC2)nnc1-c1ccco1	n	n	n	n	n	n	x
O=C(N/N=C/c1ccc(N2CCOCC2)cc1)c1ccc(NS(=O)(=O)c2cccs2)cc1	n	n	n	n	n	n	x
CSc1nc2ccc(NS(=O)(=O)c3ccc(Cl)s3)cc2s1	n	n	n	n	87	n	77
Cc1cc(=O)[nH]c(SCC(=O)C23CC4CC(CC(C4)C2)C3)c1C#N	n	n	n	n	85	n	84
CCCCCCCCCC(=O)N[C@@H]1c2cc(OC)c(OC)cc2C[C@H]1OCc1ccccc1	x	n	n	n	n	n	x
CC(C)CCNC(=S)Nc1ccc(Br)cc1	x	n	n	n	100.3	n	88.2
COc1ccc(C(CNC(=O)CN2C(=O)NC3(CCCC3)C2=O)N(C)C)cc1 (stereo not given)	n	n	n	n	n	n	x
CCOc1ccccc1OCCCC(=O)NCCc1ccc(S(N)(=O)=O)cc1	n	n	n	n	n	n	x
Cc1ncc(CO)c(/C=N/NC(=S)Nc2cccc(Cl)c2)c1O	n	n	n	n	78.4	n	79.2
CCCOc1cccc(-c2cc(C(=O)NNC(=S)NCC)c3ccccc3n2)c1	x	n	n	n	50.2	n	55.7
CC1CCC(NC(=O)c2cc3ccccc3cc2O)CC1 (stereo not given)	n	n	n	n	87	n	94
CCCCn1c(N)c(S(=O)(=O)c2ccc(C)cc2)c2nc3ccccc3nc21	n	n	n	n	n	n	x
Cc1cc(C)c2sc(N(CCCN(C)C)C(=O)c3ccc(S(=O)(=O)N4CCc5ccccc5C4)cc3)nc2c1	n	n	n	n	72	n	n
Cc1cc(O)ccc1N=Cc1c(C(F)(F)F)[nH][nH]c1=O	n	n	n	n	n	n	x
CN1CCN(CC#CCn2c3ccccc3c3ccccc32)CC1	n	n	n	n	86	n	n	MPTP abs DR=n;MPTP counter DR=n
Cc1ncc(CO)c(/C=N/NC(=O)c2ccc(O)cc2)c1O	n	n	n	n	n	n	x
N#C/C(=C/c1ccc(N2CCCC2)c([N+](=O)[O-])c1)c1nc2ccccc2[nH]1	n	n	n	n	53.1	n	34.7
COc1ccc(CNC(=O)CCc2ccc(S(=O)(=O)N3CCCCCC3)cc2)cc1OC	x	n	n	n	n	x	x
CN(CC(=O)Nc1ccc(F)c(F)c1F)C(=O)c1ccc(=O)[nH]c1	n	n	n	n	n	n	x
COC(=O)c1c(NC(=O)c2nc3ccccc3s2)sc2c1CC(C)(C)NC2(C)C	n	n	n	n	60	n	n	MPTP abs DR=n;MPTP counter DR=n
S=C(NCC1CCCCC1)Nc1ccc(Oc2ccccc2)cc1	n	n	n	n	86.3	n	86.2
O=C(Nc1cccc(Cl)c1)Nc1nccs1	n	n	n	n	72.3	n	91.6
CC1CCc2c(sc3ncn(CC(=O)N=Nc4c(O)[nH]c5ccccc45)c(=O)c23)C1 (stereo not given)	n	n	n	n	n	n	x
